Inconclusive results are not listed. Where a call stands in place of a potency, no number is given. A number with no mark means an inactive call. Calls of active or inactive are those of the source. The call rests on the fitted dose curve; in most records, active means well fitted activation curve with a large enough effect; inconclusive means small, poorly fitted or top-dose-only effect; inactive means no such curve, though single readings can be large or run the other way.
Potency means the concentration at half of the fitted maximal effect.

The test can be described thus: qHTS assay for re-activators of p53 using a Luc reporter: Hit Validation. Further: nearly all actives have a fitted effect of over 75% in size. The settings on record: p53-responsive luciferase reporter cells, luminescence, H1299 line expressing heat-sensitive Ala138Val p53; series mostly up to 46.1 µM. An outline of the steps: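 Hit confirmation with a 1:5 dilution series, at 37 deg C for 24 hrs, in H1299 cells co-expressing temperature-sensitive p53-A138V and p53-responsive luciferase. Nocodazole served as control; luminescence read after 10 min with detection reagent.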
In the case of `O=C(Nc1nnc(-c2cccs2)o1)c1cccc(Oc2ccccc2)c1`, the Potency result was “inactive”. For the compound `COc1ccc(N(C(=O)Nc2ccc(Cl)cc2)C2=NCCC2)cc1`, the Potency result was “inactive”. As for `CC(=O)c1ccc(Nc2ncnc3c2oc2ccccc23)cc1`, the Potency was 1.64 µM (active). For the compound `O=C(NN=C1CCCCCC1)c1cccs1`, the activation was 12.5% [at 9.22 µM]. On to `CS(=O)(=O)c1ccc2nc(NC(=O)c3ccco3)sc2c1`, for which the Potency was 14.6 µM (active). Regarding `Cc1ccc(-n2c(C)cc(C(=O)CSc3nnc4ccccn34)c2C)cc1`, the Potency was 6.51 µM (active). Turning to `Cc1ccc(-c2nnc(N(C)C(=O)C3CCCO3)s2)cn1` (stereo not drawn), the Potency entry is “inactive”. On the same count and under the same terms, the same measure for `Cc1ccc(NC(=O)CCN2C(=O)c3cccc([N+](=O)[O-])c3C2=O)c(Br)c1`: “inactive”.

For `O=C(Nc1nc(-c2cccs2)cs1)c1ccc([N+](=O)[O-])o1`, the Potency is 20.6 µM (active). Turning to `Cc1cs/c(=N\N=C\c2ccc(O)cc2)n1Cc1ccco1`, the Potency result was “inactive”. Consider `CC(=O)c1c(C)[nH]c(C(=O)OCC(=O)c2ccc(C)s2)c1C`, for which the Potency entry is “inactive”. The same measure, in the same setting: in the case of `NC(=O)c1cc2ccc(O)cc2oc1=Nc1ccccc1` it was “inactive”. Regarding `CN(NC1CC(=O)N(c2ccccc2)C1=O)c1ccccc1` (stereo not drawn), the Potency result was “inactive”.

Take `c1ccc(Oc2cc(-n3cncn3)ncn2)cc1`: the Potency result was “inactive”. Turning to `O=C1NC(c2ccc(Br)cc2)=N/C1=C/c1ccco1`, the Potency is 0.58 µM (active). Still for that read-out and setting: in the case of `Cc1cccc(-n2c(O)c(C=Nc3ccccc3N)c(=O)[nH]c2=O)c1` it was “inactive”. On to `O=C(NCC1CCCO1)c1ccc(NC(=O)c2cccc([N+](=O)[O-])c2)cc1` (stereo not drawn), for which the Potency result was “inactive”.

Consider `Cc1cccc(NC(=O)/C=C/c2ccc(Cl)cc2)n1`, for which the Potency is 2.31 µM (active). Regarding `O=C(c1cccc(Br)c1)c1coc2ccc(O)cc12`, the Potency was 23.1 µM (active). Regarding `CN(C)c1ccc(NC(=O)CCCc2ccccc2)cc1`, the Potency is 1.46 µM (active). With `O=C(CCS(=O)(=O)c1ccccc1)Nc1ccc(-c2nc3ccccc3s2)cc1`, the Potency was 0.651 µM (active). As to `O=C(Oc1ccc2ccccc2c1Cl)N1CCCCCC1`, the Potency was 5.8 µM (active). The same measure, in the same setting: the same measure for `O=C(NC(=S)NCCc1ccccc1)C1CCCCC1`: 23.1 µM (active); for `COc1ccc(N2CCN(CCCNC(=O)C3(S(=O)(=O)c4ccc(Cl)cc4)CC3)CC2)cc1`: “inactive”. Consider `Cc1ccc(C(=O)OCC(=O)NCC2COc3ccccc3O2)cc1` (stereo not drawn), for which the Potency result was “inactive”.

With `COC(=O)c1ccc(CSc2nnc(-c3c[nH]c4ccccc34)n2-c2ccccc2)cc1`, the Potency entry was “inactive”.

Take `COC(=O)CSc1nc2cc(OC)ccc2cc1C#N`: the Potency was 9.2 µM (active). Regarding `Cc1cc(C(F)(F)F)c(C#N)c(SCC(=O)Nc2nc3ccccc3s2)n1`, the Potency is 1.46 µM (active). For `N#Cc1cccc(N=Cc2c(O)ccc3ccccc23)c1`, the Potency result was “inactive”. The same measure, in the same setting: the same measure for `CN(C)c1ccc(CNC2CC(C)(C)NC(C)(C)C2)cc1`: “inactive”; for `CC(C)c1ccc(C(O)c2nc3ccccc3n2C)cc1` (stereo not drawn): “inactive”. With `O=C(COc1ccc(F)cc1Cl)NC1CCCCCC1`, the Potency is 7.31 µM (active). `Cc1ccc(OCCCNCCO)c(Br)c1`: the Potency entry was “inactive”. In the case of `CCCCCCC1CC(/C(C)=N\NC(N)=O)OC1=O` (stereo not drawn), the Potency result is “inactive”. For the compound `CC1C(=O)CCN(C(C)(C)C)C1C` (stereo not drawn), the Potency entry was “inactive”. Take `CC(=O)c1ccc(N2Cc3ccccc3C2=NC(=O)c2cccs2)cc1`: the Potency entry is “inactive”. For the compound `Cc1ccc(NC2=C(Cl)C(=O)c3ccccc3C2=O)cc1`, the Potency result is “inactive”. Take `COc1ccc(C(C)(C)C)cc1NC(=O)Nc1ccc2c(c1)OCO2`: the Potency result is “inactive”.

(Values after PubChem BioAssay AID624305 (National Center for Advancing Translational Sciences (NCATS), 2012).)
